Measurements as given in the supplement of paper PMC10338343.
± gives the standard deviation.

Legend:
[1] = test system: MILI (PIWIL2) piRISC loaded with piRNA #1 (26 nt); assay: pre-steady-state target cleavage rate (min^-1); guide: piRNA #1 5'p-UGAGGUAGUAGGUUGUAUAGUAUCCA; higher = faster piRNA-guided slicing of the target; conditions: auxiliary factor: 500 nM mouse GTSF1
In short: (§1)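 Sequencing of uncleaved targets, normalised to depth and to weakly complementary targets, was the readout of this Cleave-'n-Seq assay. A transcribed, DNA-blocked target RNA library (0.1 nM) was mixed with 1 nM active affinity-purified piRISC carrying one synthetic guide, with or without 500 nM GTSF1 partner protein, in HEPES–potassium acetate buffer at 33 °C for 0–8 or 0–960 min. Three trials were pooled, k3 was capped at 0.0001 min^-1, and a burst-and-steady-state fit gave the pre-steady-state cleavage rate.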

[2] = test system: EfPiwi piRISC loaded with piRNA #1 (26 nt); assay: pre-steady-state target cleavage rate (min^-1); auxiliary factor: 500 nM Ephydatia muelleri Gtsf1; guide: piRNA #1 5'p-UGAGGUAGUAGGUUGUAUAGUAUCCA; MIWI and MILI are mouse PIWI proteins and EfPiwi is from a freshwater sponge; tags in brackets are library labels; higher = faster piRNA-guided slicing of the target
In short: as §1

Sequence	pre-steady-state target cleavage rate [1]	pre-steady-state target cleavage rate [2]
GGAGAGGAUACUUUACAACCUAGUACCUCA	0.0146 ± 0.0048	0.00261 ± 0.0016
GGAGACCAUACUAUACAACCUAUCUACCUCA	0.0997 ± 0.014	0.00419 ± 0.0028
GGAGACCAUACUAUACCAACCUACUACCUCA	0.0299 ± 0.0075	0.00761 ± 0.0031
